Source: PubChem BioAssay (NCATS)
Results filed as inconclusive are left out. Activity calls are given as the source filed them. Calls come from the whole dose curve; as a rule, active = well fitted inhibition curve with a large enough effect; inconclusive = small, poorly fitted or top-dose-only effect; inactive = flat fitted curve, though single readings scatter. Where a SMILES comes first, the peptide text is derived from it. Bridges are numbered along the chain shown (N, C = ends). [ ]: non-standard residue; d: D form. hArg = N=C(N)NCCCC[C@H](N)C(=O)O; Mpa = O=C(O)CCS

What was measured:
[1] = system: JCK; experiment: qHTS profiling for inhibitors of Plasmodium falciparum proliferation (AID 504749);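 note: 0% = DMSO vehicle and full inhibition = artemisinin control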; settings: P. falciparum in erythrocytes, SYBR Green DNA, 72 h; series mostly up to 28.7 µM
Procedure, shortened: (§1)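 Each compound contacts P. falciparum-infected red blood cells for 72 h at 37 C; lysis buffer (Tris, EDTA, saponin, Triton X, SYBR Green I) is added and fluorescence measured next morning; values normalized to controls.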

[2] = system: N140; experiment: as above; settings: P. falciparum in erythrocytes, SYBR Green DNA, 72 h; series mostly up to 28.7 µM
Procedure, shortened: as §1

[3] = system: P93_24; experiment: as above; settings: P. falciparum in erythrocytes, SYBR Green DNA, 72 h; series mostly up to 28.7 µM
Procedure, shortened: as §1

[4] = system: P94_40; experiment: as above; settings: P. falciparum in erythrocytes, SYBR Green DNA, 72 h; series mostly up to 28.7 µM
Procedure, shortened: as §1

[5] = system: PAD; experiment: as above; settings: P. falciparum in erythrocytes, SYBR Green DNA, 72 h; series mostly up to 28.7 µM
Procedure, shortened: as §1

[6] = system: PC15; experiment: as above; settings: P. falciparum in erythrocytes, SYBR Green DNA, 72 h; series mostly up to 28.7 µM
Procedure, shortened: as §1

[7] = system: PC26; experiment: as above; settings: P. falciparum in erythrocytes, SYBR Green DNA, 72 h; series mostly up to 28.7 µM
Procedure, shortened: as §1

[8] = system: PC49; experiment: as above; settings: P. falciparum in erythrocytes, SYBR Green DNA, 72 h; series mostly up to 28.7 µM
Procedure, shortened: as §1

[9] = system: SC27B; experiment: as above; settings: P. falciparum in erythrocytes, SYBR Green DNA, 72 h; series mostly up to 28.7 µM
Procedure, shortened: as §1

[10] = system: TAB109; experiment: as above; settings: P. falciparum in erythrocytes, SYBR Green DNA, 72 h; series mostly up to 28.7 µM
Procedure, shortened: as §1

[11] = system: TAB113; experiment: as above; settings: P. falciparum in erythrocytes, SYBR Green DNA, 72 h; series mostly up to 28.7 µM
Procedure, shortened: as §1

[12] = system: TAB165; experiment: as above; settings: P. falciparum in erythrocytes, SYBR Green DNA, 72 h; series mostly up to 28.7 µM
Procedure, shortened: as §1

[13] = system: W2; experiment: as above; settings: P. falciparum in erythrocytes, SYBR Green DNA, 72 h; series mostly up to 28.7 µM
Procedure, shortened: as §1

[14] = system: CRL-7250; experiment: Cytotoxic Profiling of Annotated Libraries Using Quantitative High-Throughput Screening (AID 1296008); settings: Five cell lines viability, CellTiter-Glo ATP luminescence, 48-72 h; active compounds read low; for max response: % is set by controls: 0 for no effect and ±100 for the full control effect
Procedure, shortened: (§2)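 Cells exposed to compounds for 48 or 72 hr at 37 degrees Celsius. Viability read as ATP-coupled luminescence with CellTiter-Glo after 10 min at room temperature.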

[15] = system: HEK293; experiment: as above; settings: Five cell lines viability, CellTiter-Glo ATP luminescence, 48-72 h; active compounds read low
Procedure, shortened: as §2

[16] = system: HaCat; experiment: as above; settings: Five cell lines viability, CellTiter-Glo ATP luminescence, 48-72 h; active compounds read low
Procedure, shortened: as §2

[17] = system: KB-3-1; experiment: as above; settings: Five cell lines viability, CellTiter-Glo ATP luminescence, 48-72 h, active compounds read low
Procedure, shortened: as §2

[18] = system: NIH3T3; experiment: as above; settings: Five cell lines viability, CellTiter-Glo ATP luminescence, 48-72 h; active compounds read low
Procedure, shortened: as §2

[19] = system: HACAT; experiment: qHTS assay to identify novel small-molecules to repurpose for Merkel cell carcinoma treatment (AID 1296009); settings: MCC and control cell lines, CellTiter-Glo viability, 72 h; at 44.8 µM (top of the series) unless noted
Procedure, shortened: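 Dose-response viability screen; 72 hr exposure at 37 degree celsius; CellTiter-Glo added, 10 min room temperature, luminescence read; RLUs scaled between no-cell and DMSO wells.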
Note: nearly all actives have a fitted effect of over 60% in size.

O=c1[nH]cnc2nc[nH]c12
inactive: Potency [1] | Potency [2] | Potency [3] | Potency [4] | Potency [5] | Potency [6] | Potency [7] | Potency [8] | Potency [9] | Potency [10] | Potency [11] | Potency [12] | Potency [13] | max response [14] -2.48% | max response [15] -1.3% | outcome [16] | max response [17] -17.5% | max response [18] -0.611% | outcome [19]

CC[N+](C)(CC)CCOC(=O)C1c2ccccc2Oc2ccccc21
inactive: Potency [1] | Potency [2] | Potency [3] | Potency [4] | Potency [5] | Potency [6] | Potency [7] | Potency [8] | Potency [9] | Potency [10] | Potency [11] | Potency [13] | outcome [14] | max response [15] -9.27% | outcome [16] | max response [17] 56.3% | max response [18] 2.85% | outcome [19]

CCOC(=O)[C@H](CCc1ccccc1)N[C@@H](C)C(=O)N1CCC[C@H]1C(=O)O
inactive: Potency [1] | Potency [2] | Potency [3] | Potency [4] | Potency [5] | Potency [6] | Potency [7] | Potency [8] | Potency [9] | Potency [10] | Potency [11] | Potency [12] | Potency [13] | max response [14] 2.02% | max response [15] -1.68% | outcome [16] | max response [17] 7.19% | outcome [18] | outcome [19]

CC(=O)Oc1cccc(O)c1
inactive: Potency [1] | Potency [2] | Potency [4] | Potency [5] | Potency [6] | Potency [7] | Potency [8] | Potency [9] | Potency [10] | Potency [11] | Potency [12] | Potency [13] | max response [14] 2.6% | max response [15] 2.67% | outcome [16] | max response [17] -9.73% | outcome [18] | outcome [19]

Cc1ccc(S(=O)(=O)NC(=O)NC2CCCCCCC2)cc1
inactive: Potency [1] | Potency [2] | Potency [3] | Potency [4] | Potency [5] | Potency [6] | Potency [7] | Potency [8] | Potency [9] | Potency [10] | Potency [11] | Potency [12] | Potency [13] | max response [14] -5.06% | max response [15] 4.09% | outcome [16] | max response [17] 0.148% | max response [18] 3.55% | outcome [19]

O=C(O)CCC(=O)O
inactive: Potency [1] | Potency [2] | Potency [3] | Potency [4] | Potency [5] | Potency [6] | Potency [7] | Potency [8] | Potency [9] | Potency [10] | Potency [11] | Potency [12] | Potency [13] | max response [14] 3.26% | max response [15] 3.09% | outcome [16] | max response [17] 7.68% | max response [18] -0.925% | outcome [19]

NC(=O)[C@@H]1CSSCCC(=O)N[C@@H](CCCCN=C(N)N)C(=O)NCC(=O)N[C@@H](CC(=O)O)C(=O)N[C@@H](Cc2c[nH]c3ccccc23)C(=O)N2CCC[C@H]2C(=O)N1 ([Mpa][hArg]GDWPC-NH2; disulfide 1-7)
inactive: Potency [1] | Potency [2] | Potency [3] | Potency [4] | Potency [5] | Potency [6] | Potency [7] | Potency [8] | Potency [9] | Potency [10] | Potency [11] | Potency [12] | Potency [13] | outcome [14] | max response [15] -7.03% | outcome [16] | max response [17] 3.01% | max response [18] -4.92% | outcome [19]

COC(=O)c1ccc(O)cc1
inactive: Potency [1] | Potency [2] | Potency [3] | Potency [4] | Potency [5] | Potency [6] | Potency [7] | Potency [8] | Potency [9] | Potency [10] | Potency [11] | Potency [12] | Potency [13] | max response [14] 1% | max response [15] 3.26% | outcome [16] | max response [17] 0.911% | outcome [18] | outcome [19]

CN1C(C)(C)CCCC1(C)C
inactive: Potency [1] | Potency [2] | Potency [3] | Potency [4] | Potency [5] | Potency [6] | Potency [7] | Potency [8] | Potency [9] | Potency [10] | Potency [11] | Potency [12] | Potency [13] | max response [14] -19.2% | max response [15] -21.6% | outcome [16] | max response [17] 7.25% | max response [18] -1.07% | outcome [19]

CC(=O)OCC(COC(C)=O)OC(C)=O
inactive: Potency [1] | Potency [2] | Potency [3] | Potency [4] | Potency [5] | Potency [6] | Potency [7] | Potency [8] | Potency [9] | Potency [10] | Potency [11] | Potency [12] | Potency [13] | max response [14] -1.86% | max response [15] -3.97% | outcome [16] | max response [17] 8.48% | outcome [18] | outcome [19]

Cc1onc(-c2ccccc2)c1-c1ccc(S(N)(=O)=O)cc1
inactive: Potency [1] | Potency [2] | Potency [3] | Potency [4] | Potency [5] | Potency [6] | Potency [7] | Potency [8] | Potency [9] | Potency [10] | Potency [11] | Potency [12] | Potency [13] | outcome [14] | max response [15] -13.2% | outcome [16] | max response [17] 6.03% | outcome [18] | outcome [19]

CN1CCCN=C1COC(=O)C(O)(c1ccccc1)C1CCCCC1 (stereo unspecified)
inactive: Potency [1] | Potency [2] | Potency [3] | Potency [4] | Potency [5] | Potency [6] | Potency [7] | Potency [8] | Potency [9] | Potency [10] | Potency [11] | Potency [12] | Potency [13] | max response [14] -8.2% | max response [15] -8.47% | outcome [16] | max response [17] -13.9% | outcome [18] | outcome [19]
